In PubChem BioAssay (NCATS):
Results filed as inconclusive are left out. Values without a mark were called inactive. Activity calls are given as the source filed them. Calls follow the shape of the dose curve; as a rule, active = well fitted inhibition curve with a large enough effect; inconclusive = small, poorly fitted or top-dose-only effect; inactive = flat fitted curve, though single readings scatter.

The compounds below were run against Dual specificity protein kinase CLK4 (Homo sapiens) (UniProt Q9HAZ1) (assay: qHTS Assay for Inhibitors of CDC-like Kinase 4 (Kinase-Glo Assay) (AID 1770; also: nearly all actives have a fitted effect of over 65% in size)). Settings: recombinant Clk4, Kinase-Glo ATP depletion luminescence; series mostly up to 66.7 µM; activity, negative = inhibition: at the top concentration.
Procedure: NIH Molecular Libraries Probe Production Centers Network [MLPCN] NIH Chemical Genomics Center [NCGC] MLPCN Grant: 1R03MH084827-01 Assay Submitter (PI): Tom Misteli NCGC Assay Overview: Clk4 (Invitrogen, cat# PV3839) was assayed using ATP and the RS repeat peptide (AnaSpec cat # 61722) as substrates. Following the Clk4 reaction, the remaining ATP levels were detected using Promega Kinase-Glo technology wherein the remaining ATP from the kinase reaction is detected using Ultra-Glo luciferase and D-luciferin which generates a bioluminescence signal from the ATP. The positive control for the assay was TG003 (Sigma-Aldrich, cat# 300801-52-9) which has been described as an inhibitor of Clk 4[1].
NCGC Assay Protocol Summary: Two uL/well of substrate-buffer solution (100 uM RS peptide, 1 uM ATP, 25 mM Tris pH7.5, 10 mM MgCl2, 0.5 mM EGTA, 2.5 mM DTT, 0.01% Triton X-100 final concentration) was dispensed into 1536-well, assay plates (Greiner, solid white medium-binding plates) with Aurora Discovery BioRAPTR Flying Reagent Dispenser (FRD; Beckton-Dickenson). Using a Kalypsys pin tool equipped with a 1536-pin tool, 23 nL of compound solution was transferred to the assay plate. One uL/ well Clk4-buffer solution (25 nM Clk4, 25 mM Tris pH 7.5, 10 mM MgCl2, 0.5 mM EGTA, 2.5 mM DTT, 0.01% Triton X-100, final concentrations) was then added using the FRD yielding a total kinase reaction volume of 3 uL/ well. After 4.5 hours of room temperature incubation, 3 uL Kinase-Glo reagent was added for a final assay volume of 6 uL/ well. Luminescence was detected with the ViewLux plate reader (Perkin Elmer, Waltham, MA) after 5 min incubation using a 5 second exposure time and 2x binning.
% is scaled to controls: 0 for no effect and ±100 for the full control effect; potency is read from the fitted curve at half-maximal effect.

Chain of Dual specificity protein kinase CLK4 (Homo sapiens) (Q9HAZ1 whole entry, looked up): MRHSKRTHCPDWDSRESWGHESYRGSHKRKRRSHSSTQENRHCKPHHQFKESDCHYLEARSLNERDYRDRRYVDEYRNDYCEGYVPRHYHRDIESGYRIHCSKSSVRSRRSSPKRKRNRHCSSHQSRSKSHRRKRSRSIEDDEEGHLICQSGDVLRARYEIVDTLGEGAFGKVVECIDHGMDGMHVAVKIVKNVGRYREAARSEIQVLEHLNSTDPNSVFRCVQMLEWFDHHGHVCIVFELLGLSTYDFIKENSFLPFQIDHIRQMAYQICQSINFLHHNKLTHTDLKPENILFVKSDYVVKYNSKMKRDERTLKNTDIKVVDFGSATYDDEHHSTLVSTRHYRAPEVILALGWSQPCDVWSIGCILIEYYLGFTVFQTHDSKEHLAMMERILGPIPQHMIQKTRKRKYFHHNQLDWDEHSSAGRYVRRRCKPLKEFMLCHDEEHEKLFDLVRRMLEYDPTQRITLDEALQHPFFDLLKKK

SMILES	activity, negative = inhibition	Potency
CN(C)c1ncc2nc(-c3cc(F)cc(F)c3)c(=O)n(C[C@H]3CCCO3)c2n1	-1.61%	
CN1CCN(c2ncncc2-c2ccc(C(=O)N(C)C)cc2)CC1	-7.97%	
COCCn1c(=O)cnc2cnc(OC)nc21	-2.04%	
Cn1cc(-c2nc3cnc(N4CCOCC4)nc3n(C3CC3)c2=O)c2ccccc21	-10.5%	
c1csc(CNc2ccnc(-c3ccoc3)n2)c1	-27.4%	
Cc1noc(C)c1-c1cc(NCc2cccnc2)ncn1		15.8 µM (active)
COCCn1c(=O)c(-c2ccccc2)nc2cnc(OC)nc21	-7.39%	
CN(Cc1ccco1)c1ncnc2ccc(-c3ccoc3)cc12		0.112 µM (active)
COc1ncc2nc(-c3ccc(F)cc3)c(=O)n(-c3ccccc3)c2n1	3.03%	
Cn1c(=O)c(-c2cccs2)nc2cnc(N3CCOCC3)nc21	-4.02%	
O=c1c(-c2ccc(Cl)cc2)nc2cnc(N3CCOCC3)nc2n1-c1ccccc1	-4.66%	
Cc1nc2cnc(OCc3ccccc3)nc2n(C)c1=O	1.16%	
Cn1cc(-c2nc3cnc(N4CCNCC4)nc3n(C)c2=O)c2ccccc21	-6.64%	
COCCn1c(=O)c(-c2cccc(C#N)c2)nc2cnc(OC)nc21	-4.86%	
CN1CCN(c2ncc3nc(-c4cc(F)cc(F)c4)c(=O)n(CCc4ccccc4)c3n2)CC1	0.0243%	
CS(=O)(=O)Nc1cccc(-c2ccc3ncnc(NC4CCNCC4)c3c2)c1		11.2 µM (active)
COc1ccc(-c2nc3cnc(Nc4ccccc4)nc3n(Cc3cccs3)c2=O)cc1	-0.336%	
O=c1cnc2cnc(Oc3cccc(Cl)c3)nc2n1C[C@H]1CCCO1	-29.5%	
COc1cccc(Cn2c(=O)c(C)nc3cnc(N4CCN(C)CC4)nc32)c1	-2.99%	
CN(C)Cc1ccccc1-c1nc(N(C)C)c2ccccc2n1	-3.43%	

SMILES	activity, negative = inhibition	Potency
COc1ccc(Oc2ncc3nc(C)c(=O)n(-c4ccccc4)c3n2)cc1	-11.4%	
COc1cccc(Cn2c(=O)c(-c3cccs3)nc3cnc(N(C)C)nc32)c1	-0.0487%	
O=c1c(-c2ccc(F)cc2)nc2cnc(Oc3cccc(Cl)c3)nc2n1C1CC1	-0.229%	
COc1cccc(-c2cncnc2NC2CCNCC2)c1	-5.96%	
FC(F)(F)c1ccccc1-c1nc(NCCN2CCOCC2)c2ccccc2n1	-13.1%	
O=c1c(-c2ccc(Cl)cc2)nc2cnc(N3CCOCC3)nc2n1C[C@H]1CCCO1	-4.31%	
CCNc1ncc2nc(-c3ccc(Cl)cc3)c(=O)n(C[C@H]3CCCO3)c2n1	-1.43%	
COCCn1c(=O)c(-c2ccc(Cl)cc2)nc2cnc(Nc3ccccc3)nc21	0.0763%	
COc1cccc(Cn2c(=O)c(-c3ccccc3)nc3cnc(N4CCNCC4)nc32)c1	-4.96%	
c1nc(N2CCNCC2)c2cc(-c3ccoc3)ccc2n1		1.58 µM (active)
COc1cccc(-c2ccc3ncnc(NCc4cccnc4)c3c2)c1		2.82 µM (active)
COc1ccc(Oc2ncc3nc(-c4ccc(OC)cc4)c(=O)n(C4CC4)c3n2)cc1	-2.69%	
CCNc1ncc2nc(-c3ccc(F)cc3)c(=O)n(CCOC)c2n1	-1.8%	
COc1ccc(-c2nc3cnc(N4CCOCC4)nc3n(C3CC3)c2=O)cc1	-14.9%	
COCCn1c(=O)cnc2cnc(N3CCN(C)CC3)nc21	-25.4%	
CN(C)C(=O)c1ccc(-c2cc(-n3ccnc3)ncn2)cc1		11.2 µM (active)
CN(C)C(=O)c1ccc(-c2cncnc2NCCc2cnc[nH]2)cc1	-29.1%	
CS(=O)(=O)Nc1cccc(-c2ccc3ncnc(N4CCNCC4)c3c2)c1		6.31 µM (active)
Cc1noc(C)c1-c1cncnc1NCc1ccccc1	-20.2%	
COc1ccc(-n2c(=O)c(-c3ccccc3)nc3cnc(N4CCN(C)CC4)nc32)cc1	-8%	
